LmPK inhibitor: LmPK (Leishmania mexicana) enzyme inhibition; Q27686; purified LmPK, Kinase-Glo ATP luminescence, 1 h; Potency, µM (titrated, usually from 57.5 µM), actives largely listed as inhibitors; actives 0.37% (n = 290,000); AID 1721
Target sequence (Q27686 whole entry, looked up): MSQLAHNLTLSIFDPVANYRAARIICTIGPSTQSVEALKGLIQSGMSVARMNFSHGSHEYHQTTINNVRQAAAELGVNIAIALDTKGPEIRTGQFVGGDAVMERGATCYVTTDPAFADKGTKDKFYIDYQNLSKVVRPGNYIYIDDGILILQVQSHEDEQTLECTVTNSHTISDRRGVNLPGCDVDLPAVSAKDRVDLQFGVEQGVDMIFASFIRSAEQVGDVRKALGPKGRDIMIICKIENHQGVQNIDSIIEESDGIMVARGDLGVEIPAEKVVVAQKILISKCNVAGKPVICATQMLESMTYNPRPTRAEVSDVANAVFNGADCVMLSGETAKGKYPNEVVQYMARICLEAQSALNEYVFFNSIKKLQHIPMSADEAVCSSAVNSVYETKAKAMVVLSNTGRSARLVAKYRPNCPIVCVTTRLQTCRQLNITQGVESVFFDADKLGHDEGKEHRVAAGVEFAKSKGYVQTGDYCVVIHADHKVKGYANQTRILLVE
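Screened at intermediate enzyme activity to detect both inhibitors and activators: LmPK at 0.1 nM, with a 0.5 nM enzyme column as activation reference. PEP 0.5 mM, ADP 0.1 mM; ATP detected by luminescence after 1 h.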
Tb PYK inh: inhibitors of Trypanosoma brucei pyruvate kinase. TbPYK enzyme, Kinase-Glo Plus ATP luminescence, 45 min. AID 624173. actives 0.12% (n = 410,000). Q57TT1. Potency, µM (titrated, usually from 76.8 µM), most hits filed as inhibitors; further: nearly all actives have a fitted effect of over 50% in size
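Activity of T. brucei pyruvate kinase was followed by Kinase-Glo Plus luminescence after the enzyme reacted 45 min at room temperature with 130 uM ADP (final) and substrate. Test compounds were added before ADP at multiple concentrations.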
AMA1 RON2 block: inhibitors of Plasmodium falciparum AMA1-RON2 interaction; AlphaScreen AMA1-biotinylated RON2 peptide binding; Potency, µM (top dose mostly 58.2 µM), hits mostly inhibitors; actives 0.2% (n = 360,000); AID 720542; further: nearly all actives have a fitted effect of over 45% in size
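AMA1 (3D7) with his tag at 25 nM final met compounds first, then biotinylated RON2 peptide at 25 nM; detection used donor plus acceptor beads, 10 µg/mL apiece, read by AlphaScreen after 30 min at room temperature.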
Sm TGR block: inhibitors of Schistosoma mansoni thioredoxin glutathione reductase. actives 3% (n = 360,000). purified TGR, DTNB reduction, TNB absorbance 405 nm. Q962Y6. Potency, µM (doses to about 114 µM), actives largely listed as inhibitors; further: nearly all actives have a fitted effect of over 60% in size
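First, TGR (20 nM dispensed) and NADPH were mixed with compound. Second, a 15 min room-temperature incubation followed. Third, further NADPH and then DTNB were added to start the reaction. Finally, TNB absorbance was monitored kinetically.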
RE007 growth inh: less growth of the S. pombe RE007 Vpr strain; S. pombe RE007 Vpr strain, BacTiter-Glo ATP luminescence, 24 h; Potency, µM (titrated, usually from 92.2 µM), usual class: inhibitors; actives 0.21% (n = 360,000); active means well fitted falling curve with a large enough effect; inconclusive means small, poorly fitted or top-dose-only effect; inactive means no such curve, though single readings can be large or run the other way; further: nearly all actives have a fitted effect of over 50% in size
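Fission yeast RE007 carrying one integrated HIV-1 vpr copy, seeded at OD 0.01 in PMG+AL medium with 23 nL pinned compound. Grown 24 h at 30 degrees; viability read by BacTiter-Glo luminescence after 5 min.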
Numbers stand for hits; i = inactive; ? = inconclusive; nt = no result given; [ ] = dose if it differs, or a comment. Hits are enriched below; roughly 3.2% of the tested compounds scored in any of these assays. Unless noted, the call rests on the fitted dose curve; in most records, active means well fitted curve in the direction sought with a large enough effect; inconclusive means small, poorly fitted or top-dose-only effect, or another doubt; inactive means no such curve, though single readings can be large; an effect the other way counts as inactive or inconclusive.

SMILES	LmPK inhibitor	Tb PYK inh	AMA1 RON2 block	Sm TGR block	RE007 growth inh
CSc1nc(C)c(Oc2ccccc2)c(=O)n1C	i	i	i	i	i
CCCCCOc1ccc(C(=O)N(Cc2ccccc2)C2CCS(=O)(=O)C2)cc1 (centres undefined)	nt	i	nt	i	nt
O=C(NCc1ccco1)C1CC(c2ccccc2O)=NO1 (centres undefined)	i	i	i	i	i
CCOc1ccc(CNC(=O)CCS(=O)(=O)c2cc3c4c(c2)CCN4C(=O)CC3)cc1	nt	i	nt	i	nt
O=C(O)CNC(=O)c1ccc(OC(F)F)cc1	i	i	i	i	i
O=C(NCc1ccc(Cl)cc1)C(=O)NCC(c1ccco1)S(=O)(=O)c1cccs1 (centres undefined)	nt	i	nt	39.8µM	nt
C=CCn1c(-c2cccc(S(=O)(=O)N3CCOCC3)c2)n[nH]c1=S	nt	?	i	i	i
CCc1cccc(NC(=O)CCNS(=O)(=O)c2ccc3c(c2)CCN3C(C)=O)c1	nt	i	nt	i	nt
CC(=O)c1cc2c(cc1NC(=O)c1cnn(-c3ccc(C)cc3)c1-n1cccc1)OCO2	nt	i	nt	i	nt
COC/C=C/C1=CC2=CC(=O)C(C)(OC(=O)c3cnc4ccccc4n3)C(=O)C2=CN1CC(C)C (centres undefined)	i[11.5 µM]	i	i	nt	i
O=C(/C=C/c1ccc2c(c1)OCO2)Nc1cccnc1	22µM	i	i	i	i
O=C1/C(=C\c2ccc(Br)o2)Cc2ccccc21	i	i	?	i	i
CCCCn1c(SCC(=O)NCc2ccco2)nnc1-c1ccoc1C	i	i	i	28µM	i
c1ccc(Nc2c(-c3c[nH]c4ccccc34)nc3ccccn23)cc1	nt	i	nt	i	nt
CCOC(=O)c1ccc(NC(=O)CSc2nc3ccccc3c(=O)n2CCNC(C)=O)cc1	nt	i	nt	i	nt
CCOC(=O)N1CCN(C(=O)CS(=O)Cc2nc(-c3ccc(C)cc3)oc2C)CC1 (centres undefined)	i	i	i	?	i
NC(=O)c1ccc(-n2c(CCC(=O)O)ccc2-c2cccs2)cc1	i	i	i	2µM	i
Cc1c(C(=O)Nc2cccc(C#N)c2)sc2nc3n(c(=O)c12)CCCCC3	nt	i	nt	5.62µM	nt
O=C(NCCCN1CCCC1=O)Nc1ccc(Cl)cc1Cl	i	i	i	i	i
O=C(N/N=C/c1ccc([N+](=O)[O-])o1)c1ccccc1NS(=O)(=O)c1cccs1	i	i	i	28µM	?
CCCCNC(=O)c1c(-c2ccccc2)c(-c2ccccc2)nn(C)c1=O	nt	i	nt	i	nt
COc1cc2cc(CNc3ccc(C)cc3)c(=O)n(CC(=O)Nc3ccc(F)cc3F)c2cc1OC	nt	i	nt	?	nt
CC1CCN(S(=O)(=O)c2ccc3c(ccc(=O)n3CC(=O)NCc3ccccc3)c2)CC1	nt	i	nt	i	nt
Cc1ccc(-c2nc(-c3cccnc3)no2)cc1	i	i	i	i	i
Nc1c(S(=O)(=O)c2ccccc2)c2nc3ccccc3nc2n1CCN1CCOCC1	i	i	i	i	i
SMILES	LmPK inhibitor	Tb PYK inh	AMA1 RON2 block	Sm TGR block	RE007 growth inh
COC(=O)c1ccccc1NC(=O)N1CCC(n2c(C)nc3cccnc32)CC1	nt	i	nt	i	nt
CCOC(=O)c1ccc(-n2c(CN3CCN(CC)CC3)nc3ccc([N+](=O)[O-])cc3c2=O)cc1	i[11.5 µM]	i	i	i	i
Cc1cccc(NC(=O)C(=O)NCC(c2cccnc2)N2CCc3ccccc3C2)c1C (centres undefined)	nt	i	nt	i	nt
CC1=CC(c2ccccc2)n2nc(NS(=O)(=O)c3ccc(C)cc3)nc2N1 (centres undefined)	i	i	i	35µM	i
CN(C)c1ccc(N/C=C/C(=O)c2ccc(F)cc2)cc1	14µM	?	i	i	i
O=C(/C=C/c1ccco1)NCc1ccc2c(c1)OCO2	i	i	i	14µM	i
O=C(NCC(c1ccc2c(c1)OCO2)N1CCOCC1)c1ccccc1F (centres undefined)	nt	i	nt	i	nt
O=C(Nc1ccc(N2CCOCC2)cc1)Nc1ccc2nc(-c3ccco3)c(-c3ccco3)nc2c1	i	i	i	4.5µM	i
Cc1oc(-c2cccs2)nc1CS(=O)CC(=O)NCCCOC(C)C (centres undefined)	i	i	i	14µM	i
Oc1ccc(N=Cc2cc(Br)c(N3CCOCC3)o2)cc1	i	i	i	18µM	i
O=C(NCCCN1CCOCC1)c1cc(-c2ccco2)nc2ccccc12	nt	i	i	nt	i
Cc1cc(C)cc(NC(=O)C2C3C=CC4(O3)C2C(=O)N(CCCN2CCCCC2)C4C(=O)NC2CCCCC2)c1 (centres undefined)	i	i	i	i	i
C/C=C(\CS(=O)(=O)c1ccccc1)S(=O)(=O)c1ccccc1	i	i	i	35µM	i
COc1ccc(C(=O)C2CCCN(Cc3c(C)[nH]c4ccccc34)C2)c(OC)c1 (centres undefined)	i	nt	nt	35µM	nt
CCSC1(SCC)N=C(N)C2(C#N)C(c3ccc(OC)c(OC)c3OC)C12C#N (centres undefined)	i	i	i	14µM	5.6µM
CCc1ccc(C2c3c(-c4cc(C)ccc4O)n[nH]c3C(=O)N2CCO)cc1 (centres undefined)	nt	i	nt	i	nt
CC(O)CCC(=O)NNC1CC(=O)N(c2ccccc2)C1=O (centres undefined)	i	i	i	i	i
COCCOC(=O)C1=C(C)NC(=O)NC1c1ccc(-c2cc(Cl)ccc2Cl)o1 (centres undefined)	i	i	i	18µM	i
CCOc1ccc(N2CSC3=C(C#N)C(c4ccco4)CC(=O)N3C2)cc1 (centres undefined)	i	i	i	25µM	i
COc1ccc(/C=C/C(=O)NCC2COc3ccccc3O2)c(OC)c1 (centres undefined)	i	i	i	i	i
CN1CC(=O)N(CC(=O)Nc2ccc(N(C)C)cc2)c2ccccc2C1=O	?	i	i	50µM	i
C=CCn1c(O)c(N=NC(=O)CNC(=O)/C=C/c2ccc(OC)cc2)c2ccccc21	i	i	?	i	i
Cc1cc2c(c(=O)o1)C(c1ccc([N+](=O)[O-])o1)C(C#N)=C(N)O2 (centres undefined)	i	i	?	14µM	i
